The source made the active and inactive calls.
How the values were obtained:
[1] = system: Human papillomavirus type 1a protein E7 (residues 44-93); experiment: small molecules binding HPV E7 44-93 – biochemical, small-molecule microarray, residues 44-93, 635 nm fluorescence, primary screen (AID 1108); details: fluorescence 635 nm, higher = more signal;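 further: E7 fragment applied at 1 µg/mL in TBST for 1 h at 4 C; score combines spot fluorescence with its signal to noise ratio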
[2] = hepatitis C replication reporter changes, two-sided – Huh7 cells, luciferase reporter, HCV replication inhibitor project, primary screen (AID 1109); details: Huh7 HCV replicon luciferase reporter, 48 h; higher = more signal;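 further: huh7 hepatoma cells harbouring a luciferase neomycin HCV replicon reporter; luciferase luminescence as measure of HCV replicon replication; test concentration not given here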
[3] = molecular target: Left-right determination factor 2 (Homo sapiens) (UniProt O00292); experiment: small molecules binding LEFTY2 protein – biochemical, small-molecule microarray, 635 nm fluorescence scan, primary screen (AID 1110); details: higher = more signal
Chain of Left-right determination factor 2 (Homo sapiens) (O00292 whole entry, looked up): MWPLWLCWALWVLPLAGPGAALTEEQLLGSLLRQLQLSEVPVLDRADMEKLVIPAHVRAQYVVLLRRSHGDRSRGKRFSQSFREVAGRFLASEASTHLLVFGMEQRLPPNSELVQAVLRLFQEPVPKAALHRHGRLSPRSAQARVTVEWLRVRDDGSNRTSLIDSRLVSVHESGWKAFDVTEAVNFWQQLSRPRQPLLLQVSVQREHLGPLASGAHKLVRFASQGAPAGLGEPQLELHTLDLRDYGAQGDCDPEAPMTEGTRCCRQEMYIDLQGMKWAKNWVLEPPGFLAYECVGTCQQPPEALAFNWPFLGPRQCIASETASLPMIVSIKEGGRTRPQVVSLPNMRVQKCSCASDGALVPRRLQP

[4] = molecular target: Calmodulin-1 (Homo sapiens) (UniProt P0DP23); experiment: small molecules binding calmodulin-1 with EGTA – biochemical, small-molecule microarray, Cy5-labelled CALM1, profiling panel (AID 1111); details: Cy5-CALM1 binding fluorescence, higher = more signal;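 further: labelled calmodulin applied in Tris saline Tween buffer holding calcium plus EGTA and DTT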
[5] = molecular target: Calmodulin-1 (Homo sapiens) (UniProt P0DP23); experiment: small molecules binding Ca-loaded calmodulin-1 – biochemical, small-molecule microarray, Cy5-labelled CALM1, plus calcium, artefact control for SMM control-protein annotation, profiling panel (AID 1112); details: Cy5-CALM1 binding fluorescence, higher = more signal;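 further: score merges spot fluorescence with signal to noise from triplicate slides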
[6] = probe aWnt5a binding to arrayed compounds – biochemical, biotinylated probe, 635/667 nm fluorescence, primary screen (AID 1113); details: small-molecule microarray, higher = more signal;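 further: score merges 667 nm fluorescence intensity with signal-to-noise per printed feature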
[7] = probe aShh binding to arrayed compounds – biochemical, biotinylated probe, 635/667 nm fluorescence, primary screen (AID 1114); details: small-molecule microarray, higher = more signal;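 further: probe is biotin-labelled aShh protein from a stem cell growth factor screen; measures binding of labelled protein to compounds printed on the slide; score merges feature fluorescence at 667 nm with signal-to-noise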
[8] = probe aNog binding to arrayed compounds – biochemical, biotinylated probe, 635/667 nm fluorescence, primary screen (AID 1115); details: small-molecule microarray, higher = more signal;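 further: probe is biotinylated aNog protein used at 0.15 µg/mL for 1 h at 4 C; z-score combines 667 nm fluorescence of each spot with its signal to noise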
[9] = molecular target: Torsin-1A-interacting protein 1 (Homo sapiens) (UniProt Q5JTV8); experiment: compound microarray binding of lysate hLAP1 – cell lysate, small-molecule microarray, COS7 lysate, 635/667 nm fluorescence, primary screen (AID 1116); details: 635 nm fluorescence, higher = more signal
Chain of Torsin-1A-interacting protein 1 (Homo sapiens) (Q5JTV8 whole entry, looked up): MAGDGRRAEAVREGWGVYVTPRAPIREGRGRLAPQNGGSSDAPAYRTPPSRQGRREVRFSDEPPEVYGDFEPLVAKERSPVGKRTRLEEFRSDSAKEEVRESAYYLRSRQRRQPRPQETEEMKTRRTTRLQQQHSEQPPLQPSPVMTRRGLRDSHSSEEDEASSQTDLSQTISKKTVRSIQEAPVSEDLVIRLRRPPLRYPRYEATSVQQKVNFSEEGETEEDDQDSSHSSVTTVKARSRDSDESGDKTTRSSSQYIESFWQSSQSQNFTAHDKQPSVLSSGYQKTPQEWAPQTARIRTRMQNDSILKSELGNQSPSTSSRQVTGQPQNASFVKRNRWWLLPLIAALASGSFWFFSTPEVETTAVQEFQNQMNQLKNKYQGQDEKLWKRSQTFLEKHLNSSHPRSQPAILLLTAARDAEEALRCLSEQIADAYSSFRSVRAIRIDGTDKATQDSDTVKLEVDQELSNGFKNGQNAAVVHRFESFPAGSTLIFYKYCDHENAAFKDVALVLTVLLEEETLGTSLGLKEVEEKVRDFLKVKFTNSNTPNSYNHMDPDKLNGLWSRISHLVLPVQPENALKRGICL

[10] = molecular target: Alpha-bungarotoxin (Bungarus multicinctus) (UniProt P60615); experiment: compounds binding labelled alpha-BTX control protein – biochemical, small-molecule microarray, Alexa647 label, 635/667 nm fluorescence, artefact control for SMM control protein annotation, profiling panel (AID 1117); details: alpha-BTX-A647 binding fluorescence, higher = more signal
Chain of Alpha-bungarotoxin (Bungarus multicinctus) (P60615 whole entry, looked up): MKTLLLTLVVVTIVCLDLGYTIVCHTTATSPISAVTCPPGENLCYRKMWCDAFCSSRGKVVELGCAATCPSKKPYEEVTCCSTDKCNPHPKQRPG

Albumin (Bos taurus) = Albumin (Bos taurus) (UniProt P02769); experiment: compounds binding labelled BSA control protein – biochemical, small-molecule microarray, Alexa647 label, 635/667 nm fluorescence, artefact control for SMM control protein annotation, profiling panel (AID 1118); details: BSA-A647 binding, fluorescence 635 nm, higher = more signal;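 further: score merges 667 nm emission intensity and signal-to-noise per printed compound spot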
Chain of Albumin (Bos taurus) (P02769 whole entry, looked up): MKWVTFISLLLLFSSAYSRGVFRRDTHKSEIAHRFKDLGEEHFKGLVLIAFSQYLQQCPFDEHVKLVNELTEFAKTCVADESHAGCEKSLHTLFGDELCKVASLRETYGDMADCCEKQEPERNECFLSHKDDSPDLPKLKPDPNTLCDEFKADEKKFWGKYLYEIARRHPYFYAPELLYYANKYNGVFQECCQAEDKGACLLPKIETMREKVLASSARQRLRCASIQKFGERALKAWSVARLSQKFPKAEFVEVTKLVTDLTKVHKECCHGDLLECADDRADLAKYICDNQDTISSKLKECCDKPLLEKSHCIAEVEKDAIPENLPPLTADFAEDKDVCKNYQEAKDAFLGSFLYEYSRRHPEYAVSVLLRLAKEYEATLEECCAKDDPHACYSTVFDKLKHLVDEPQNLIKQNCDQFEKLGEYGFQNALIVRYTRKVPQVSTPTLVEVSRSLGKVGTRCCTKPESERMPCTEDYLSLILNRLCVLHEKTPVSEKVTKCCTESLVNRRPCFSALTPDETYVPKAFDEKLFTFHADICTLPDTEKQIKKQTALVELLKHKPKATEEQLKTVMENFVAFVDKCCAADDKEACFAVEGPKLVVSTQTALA

[11] = probe aXIP binding to arrayed compounds – biochemical, NeuroSMM set, 635/667 nm fluorescence, primary screen (AID 1119); details: small-molecule microarray, higher = more signal, called active from +8 up or from −8 down;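 further: probe is the protein aXip251-270 applied at 1 µg/mL to compound-printed slides; binding of probe to printed compounds measured as 667 nm fluorescence plus signal to noise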
[12] = probe aNOTCH3 binding on compound microarray – biochemical, small-molecule microarray, 635/667 nm fluorescence, primary screen (AID 1120); details: higher = more signal;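 further: probe is a biotin-tagged antibody raised against NOTCH3 rather than NOTCH3 protein; score merges spot fluorescence near 667 nm with spot signal to noise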
[13] = probe aNOTCH2 binding on compound microarray – biochemical, small-molecule microarray, 635/667 nm fluorescence, primary screen (AID 1121); details: higher = more signal;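 further: score merges feature fluorescence read at 667 nm with its signal to noise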
[14] = molecular target: Carbonic anhydrase 2 (Homo sapiens) (UniProt P00918); experiment: compounds binding carbonic anhydrase 2 – biochemical, small-molecule microarray, Alexa647-labelled CAII, profiling panel (AID 1122); details: CAII-A647 binding fluorescence, higher = more signal
[15] = COS7 lysate on small-molecule microarray, probe aHis, 635 nm (AID 1123); details: COS7 cell lysate, fluorescence, higher = more signal;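 further: z-score combines 667nm fluorescence intensity with signal-to-noise per printed compound spot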
[16] = probe aLAP1 signal on lysate-treated microarray – cell lysate, small-molecule microarray, COS7 lysate, primary screen (AID 1124); details: probe aLAP1, fluorescence, higher = more signal;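 further: lysate comes from COS7 cells expressing LAP1 and is applied at 0.3 µg/mL; score merges spot fluorescence near 667 nm with signal-to-noise over triplicate slides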
Sam68 (KHDRBS1) = experiment: compounds binding KHDRBS1 protein – biochemical, small-molecule microarray, 635 nm fluorescence, primary screen (AID 1125); details: higher = more signal;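 further: score merges 667 nm channel intensity with signal to noise over triplicate slides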
[17] = system: Chordin-like protein 2 (CHRDL2); experiment: compounds binding chordin-like 2 – biochemical, small-molecule microarray, 635 nm fluorescence, primary screen (AID 1126); details: fluorescence 635 nm, higher = more signal;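 further: printed compound slides probed with Chrdl2 protein at 4 µg/mL for 1 h at 4 C; score merges 667 nm emission intensity with signal to noise over three replicate slides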
[18] = molecular target: Concanavalin-A (Canavalia ensiformis) (UniProt P02866); experiment: compounds binding concanavalin A lectin – biochemical, small-molecule microarray, Alexa647 label, 635 nm, artefact control for SMM control protein annotation, primary screen (AID 1127); details: ConA-A647 binding fluorescence, higher = more signal;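 further: z combines 667 nm emission intensity with signal-to-noise across three replicate slides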
Chain of Concanavalin-A (Canavalia ensiformis) (P02866 whole entry, looked up): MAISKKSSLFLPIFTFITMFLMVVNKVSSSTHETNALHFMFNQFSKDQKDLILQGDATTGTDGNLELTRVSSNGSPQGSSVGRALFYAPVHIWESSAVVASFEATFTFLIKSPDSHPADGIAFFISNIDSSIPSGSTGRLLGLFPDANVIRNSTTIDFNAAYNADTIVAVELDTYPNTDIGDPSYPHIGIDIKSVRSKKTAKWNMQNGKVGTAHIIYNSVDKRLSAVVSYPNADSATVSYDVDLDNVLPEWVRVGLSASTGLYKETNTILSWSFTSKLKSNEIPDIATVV

Row | SMILES | composite z-score [1] | z-score [2] | composite z-score [3] | composite z-score [4] | composite z-score [5] | composite z-score [6] | composite z-score [7] | composite z-score [8] | composite z-score [9] | composite z-score [10] | composite z-score (Albumin (Bos taurus)) | composite Z-score [11] | composite z-score [12] | composite z-score [13] | composite z-score [14] | composite z-score [15] | composite z-score [16] | composite z-score (Sam68 (KHDRBS1)) | composite z-score [17] | composite z-score [18]
1 | COc1cc(NN2C(C(O)c3cc(OC)c(OC)c(OC)c3)C=CC3C(=O)N(c4ccccc4)C(=O)C32)cc(OC)c1OC (stereo not given) | 1.41 | -1.54 | 0.307 | 2.02 | 0.986 | 0.145 | -0.0193 | 0.756 | 1.56 | 2.35 | 1.06 | 0.573 (inactive) | 0.612 | 0.044 | 0.722 | 2.19 | 0.289 | 1.32 | 0.476 | 1.2
2 | CCOC(=O)C1=C[C@@H](c2ccccc2)N(S(=O)(=O)c2ccc(C)cc2)[C@H]1c1ccccc1 | 0.0627 | 0.235 | -0.063 | 0.997 | 0.209 | -0.124 | -0.138 | 1.13 | -0.109 | 0.291 | 0.612 | 0.185 (inactive) | 0.0636 | -0.022 | 0.0593 | -0.136 | 0.326 | 0.582 | 0.512 | 0.759
3 | NCCCCCNC(=O)[C@H]1C[C@H]2C(=O)N[C@@H](Cc3ccccc3)C(=O)N2[C@H]1c1ccc(O)cc1 | 1.05 | 0.0505 | 0.202 | 2.24 | 1.14 | 0.183 | 0.596 | 0.859 | 0.456 | 0.949 | 0.819 | 0.491 (inactive) | 0.248 | 0.197 | 0.487 | 1.23 | 1.23 | 1.28 | 0.518 | 1.08
4 | COCC1=C2[C@@H](CCc3ccccc3)OB(O)C[C@@H]2[C@@H]2C(=O)N(C)C(=O)[C@@H]2C1 | -0.152 | -1.2 | 0.211 | -0.344 | -0.294 | -0.0405 | -0.138 | -0.205 | 0.226 | -0.273 | 0.229 | 0.289 (inactive) | -0.0918 | -0.108 | 0.21 | 0.06 | -0.179 | 0.106 | 0.5 | -0.141
5 | [N-]=[N+]=NCc1ccccc1[C@@H]1OC(c2ccc(OCCCO)cc2)=N[C@]1(Cc1ccccc1N=[N+]=[N-])C(=O)N1CCCCC1 | 1.41 | -2.12 | 0.0538 | 1.93 | 1.26 | -0.248 | -0.023 | -0.538 | 0.482 | 0.671 | 0.354 | 0.038 (inactive) | -0.137 | -0.116 | 0.56 | 2.57 | 0.0904 | 1.22 | -0.39 | 1.14
6 | COc1cc2c(cc1OC)CN(C(=O)[C@@H]1[C@H]3C(=O)O[C@H](c4ccccc4)[C@H](c4ccccc4)N3[C@H](c3ccc(O)cc3)[C@@]13C(=O)Nc1ccc(C#CCCO)cc13)CC2 | 1.12 | -1.09 | 0.686 | 0.758 | -0.224 | -0.0538 | -0.11 | -0.102 | 0.678 | 0.319 | 0.571 | 0.37 (inactive) | -0.0699 | -0.113 | 0.606 | 1.08 | 0.78 | 1.13 | 0.481 | 0.754
7 | CCCC=C(CCC)[C@@H](NS(=O)(=O)c1cccc2cccnc12)c1ccc(-c2ccccc2)cc1 | 1.39 | -0.0261 | 0.601 | 1.62 | 0.841 | 0.183 | 0.432 | -0.779 | 0.765 | 1.08 | 0.723 | 0.339 (inactive) | 0.438 | -0.0581 | 0.666 | 2.88 | 0.0607 | 1.31 | -0.677 | 1.14
8 | C[C@@H]1ON(c2ccc(I)cc2)[C@H](c2ccc(OC(=O)OC(C)(C)C)cc2)[C@H]1C(=O)N1C(=O)OC[C@H]1Cc1ccccc1 | 1.15 | -1.12 | 0.628 | 0.501 | -0.502 | -0.241 | -0.0431 | -0.321 | 0.362 | 0.943 | 0.578 | 0.0054 (inactive) | -0.0043 | -0.14 | 0.574 | 0.527 | -0.36 | 1.15 | 0.376 | 1.09
9 | CCC(CC)C(O)C1C=CC2C(=O)N(c3ccccc3)C(=O)C2N1Nc1ccc([N+](=O)[O-])cc1 (stereo not given) | 1.47 | -0.451 | -0.139 | 1.27 | 0.717 | 0.152 | 0.04 | 0.0323 | 0.0001 | 1.42 | 1.01 | 1.13 (inactive) | 0.443 | 0.125 | 0.573 | 1.72 | 1.35 | 1.3 | -0.0998 | 1.05
10 | COCC1C2CC[C@H]3C(OCc4ccc(OC)cc4)OC[C@]4(C)[C@H]3C2=C(CN4C(=O)OC(C)(C)C)[C@H](C)C1COC (stereo not given in full) | 1.4 | -0.733 | 0.366 | 2.47 | 0.671 | -0.0134 | 0.0898 | -0.373 | 0.782 | 1.14 | 1 | 0.709 (inactive) | 0.249 | -0.182 | 0.796 | 2.82 | 0.534 | 1.3 | -0.355 | 1.15
